Inhibition data for 38 compounds are collected here from PubChem BioAssay AID1497 (Sanford-Burnham Center for Chemical Genomics, 2009).

SMILES strings stand for the structures. The campaign covered roughly 93,000 compounds. About 500 (0.54%) were called active.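 How the source made its calls: active means primary inhibition of 50% or more at 10 µM, then 40% or more on retest; inactive means the rest.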 The full list was thinned out, with actives kept by preference.

The test deals with Integrin beta-2 (Homo sapiens) + Integrin alpha-M (Homo sapiens) (UniProt P05107+P11215). Nature of the test: antagonists of integrin CD11b/CD18-fibrinogen binding – K562 cells, luminescence, primary screen (AID 1497). Particulars: K562 CD11b/CD18 adhesion to fibrinogen, ATPlite luminescence; at 10 µM; active compounds read high; Mn2+ added to activate the integrin.
Sequence of Integrin beta-2 (Homo sapiens) + Integrin alpha-M (Homo sapiens) (P05107 whole entry, looked up, other chains not shown): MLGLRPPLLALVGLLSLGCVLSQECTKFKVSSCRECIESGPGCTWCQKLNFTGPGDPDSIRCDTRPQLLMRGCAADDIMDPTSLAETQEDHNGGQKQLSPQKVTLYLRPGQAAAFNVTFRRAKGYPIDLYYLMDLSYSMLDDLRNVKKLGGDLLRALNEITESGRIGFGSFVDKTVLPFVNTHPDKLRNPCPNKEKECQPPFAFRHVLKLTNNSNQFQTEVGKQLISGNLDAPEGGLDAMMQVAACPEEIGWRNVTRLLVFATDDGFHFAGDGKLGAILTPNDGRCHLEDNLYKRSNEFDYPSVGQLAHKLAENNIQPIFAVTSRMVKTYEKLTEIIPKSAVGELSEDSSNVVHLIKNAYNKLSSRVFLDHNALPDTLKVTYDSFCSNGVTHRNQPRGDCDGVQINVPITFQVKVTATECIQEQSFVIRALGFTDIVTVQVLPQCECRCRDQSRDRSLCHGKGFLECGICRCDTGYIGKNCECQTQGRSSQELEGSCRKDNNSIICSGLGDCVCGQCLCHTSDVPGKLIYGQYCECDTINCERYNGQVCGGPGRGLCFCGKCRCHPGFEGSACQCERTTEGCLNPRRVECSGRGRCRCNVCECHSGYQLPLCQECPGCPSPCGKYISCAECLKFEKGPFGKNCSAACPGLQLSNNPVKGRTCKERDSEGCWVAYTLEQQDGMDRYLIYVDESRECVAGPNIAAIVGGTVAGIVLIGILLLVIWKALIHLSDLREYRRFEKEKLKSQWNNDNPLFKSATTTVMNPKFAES
`Cc1sc2ncnc(Sc3nc4ccccc4s3)c2c1C`: the inhibition was -5.9% (inactive).

On to `O=C(Nc1nnc(C2COc3ccccc3O2)o1)c1ccc(F)cc1` (stereo not drawn), for which the inhibition is -27.3% (inactive).

For `COc1ccc(CCNC(=O)CCn2c(=O)oc3ccccc32)cc1OC`, the inhibition was -58.2% (inactive).

`C/C(=N\NC(=O)CCn1nc(C)cc1C)C(C)(C)C`: the inhibition was 1% (inactive).

For the compound `Cc1[nH]c2ccccc2c1/C=N/NC(=O)CNC(=O)c1ccc2c(c1)OCO2`, the inhibition was -16% (inactive).

In the case of `COc1ccccc1CN(C)C(=O)C1(c2ccc(Cl)cc2)CC1`, the inhibition is 11.8% (inactive).

Turning to `CCCCCCCCC(=O)NCCOc1ccccc1`, the inhibition was 2.8% (inactive).

Turning to `COc1ccc(CCNC(=O)CSc2nc(-c3ccc(OC)c(OC)c3)ccc2C#N)cc1`, the inhibition is 18.5% (inactive).

As for `Cc1cccc(CC(=O)N2CCN=C2SCc2ccc([N+](=O)[O-])cc2)c1`, the inhibition is -1.1% (inactive).

For `Cc1cccc(NC(=O)Cn2c(=O)n(Cc3ccccc3)c(=O)c3c(C)c(C)sc32)c1`, the inhibition was -17.5% (inactive).

`O=C(NCCN1CCOCC1)c1cc(Sc2cccc(Cl)c2)nc2ccccc12`: the inhibition is 4.4% (inactive).

Turning to `Cc1ccc2nc(SCc3cn4c(C)cc(C)nc4n3)[nH]c2c1`, the inhibition was -5.6% (inactive).

`O=C(N/N=C/c1cccc([N+](=O)[O-])c1)C1CC(=O)N(c2ccc(Br)cc2)C1` (stereo not drawn): the inhibition is -4.8% (inactive).

On to `CN1CCN(c2ccc(S(=O)(=O)Nc3ccccc3)cc2[N+](=O)[O-])CC1`, for which the inhibition was 31% (inactive).

Take `Cc1cccc(-n2c(C)cc(/C=N\NC(=O)c3cccs3)c2C)c1`: the inhibition is 37.3% (inactive).

With `CCN(/N=C/c1ccc(N(C)C)cc1)c1nc2ccccc2[nH]1`, the inhibition is 15% (inactive).

Consider `CC(=O)N1CCN(CC(=O)Nc2ccc(SC(F)F)cc2)CC1`, for which the inhibition was -3.7% (inactive).

As to `N#C/C(=C(/O)COC(=O)COc1ccc(Cl)cc1)c1nc2ccccc2[nH]1`, the inhibition was 1.5% (inactive).

In the case of `Cn1c(CN2CCOCC2)nc2cc(NC(=O)c3ccc(Cl)cc3)ccc21`, the inhibition was 87.2% (active).

As to `O=C(NC(Nc1nc2ccc([N+](=O)[O-])cc2s1)(C(F)(F)F)C(F)(F)F)c1ccccc1`, the inhibition is 93.8% (active).

With `O=c1oc2cc(O)ccc2cc1-c1ccc(F)cc1`, the inhibition is -2.5% (inactive).

Consider `COc1ccc(NS(=O)(=O)c2ccc(NC(=S)NC(=O)/C=C/c3ccc(C)cc3)cc2)nn1`, for which the inhibition was -15% (inactive).

For `N#Cc1c(NC(=O)c2ccc(N3CCOCC3)c([N+](=O)[O-])c2)sc2c1CCCC2`, the inhibition was 2.3% (inactive).

For the compound `Cc1c(C(=O)NCCN2C(=O)S/C(=C\c3cccs3)C2=O)cccc1[N+](=O)[O-]`, the inhibition was 7% (inactive).

`CCc1c(C)sc(NC(=O)c2ccc(Br)o2)c1C(=O)OC`: the inhibition was 6.5% (inactive).

On to `CCCn1c(N)c(C(=O)CSc2nnc(-c3cccnc3)n2-c2ccc(C)cc2C)c(=O)[nH]c1=O`, for which the inhibition is -8.1% (inactive).

For the compound `O=C(NCC1CCCO1)/C(=C/c1ccc(Cl)cc1)NC(=O)c1ccccc1` (stereo not drawn), the inhibition was 2.4% (inactive).

`C=CCn1c(SCC(N)=O)nnc1-c1cc2c(s1)CCC(CC)C2` (stereo not drawn): the inhibition is 18.8% (inactive).

As for `O=C(CSc1nc2ccccc2c(=O)n1CCCO)N1CCc2ccccc21`, the inhibition was 21.1% (inactive).

Take `N#C/C(=C/c1cccc([N+](=O)[O-])c1)c1nnc2n1CCCCC2`: the inhibition is 2.5% (inactive).

With `CCN(c1ccc(NC(=O)COC(=O)CCc2nc3ccccc3n2-c2ccccc2)cc1)C(C)C`, the inhibition is 15.2% (inactive).

Regarding `COC(=O)c1ccc(NC(=O)c2ccccc2NS(=O)(=O)c2ccccc2)cc1`, the inhibition is 102% (active).

As to `Cc1ccc(S(=O)(=O)C2C(=O)NC3(C)CC2c2ccccc2O3)cc1` (stereo not drawn), the inhibition was 19.1% (inactive).

Consider `Cc1csc(=Nc2ccccc2)n1CCO`, for which the inhibition was -4.3% (inactive).

Turning to `CC(C)(C)NC(=O)COC(=O)c1cc(Br)ccc1Cl`, the inhibition is 12.8% (inactive).

`CC(C)[C@H](NC(=O)c1ccc(F)cc1)C(=O)OCC(=O)NC(=O)c1cccn1C`: the inhibition was -23.1% (inactive).

As to `O=C(Cn1cnc2ccccc21)N/N=C/c1ccco1`, the inhibition was 10.1% (inactive).

Consider `O=C(Cc1ccc(-c2ccccc2)cc1)NC(c1ccccc1)c1ccccc1`, for which the inhibition is -18.2% (inactive).

A word on the inhibition: it is the relative decrease from the control value, in per cent.
